The full ranking holds about 16,000 sequences; the median of “rpm ratio (pull-down/input)” is about 0.94, and the highest 2% start at about 1.7. This excerpt belongs to a sample that is enriched for the highest values.
Each sequence was assayed against T1, MBP-FoxP1dN (Mus musculus, UniProt P58462 326-579) (assay: PD-seq (MBP pull-down with sequencing); 20 mM Tris-HCl pH 7.5, 100 mM NaCl, 1.5 mM MgCl2, 0.4 uM protein, 0.1 uM dsDNA library, 30 min, room temperature, amylose pull-down; high values mean tight binding). Settings: protein: recombinant; tags: His6-MBP; chain copies: 2; dsDNA, one strand shown.
T1 sequence: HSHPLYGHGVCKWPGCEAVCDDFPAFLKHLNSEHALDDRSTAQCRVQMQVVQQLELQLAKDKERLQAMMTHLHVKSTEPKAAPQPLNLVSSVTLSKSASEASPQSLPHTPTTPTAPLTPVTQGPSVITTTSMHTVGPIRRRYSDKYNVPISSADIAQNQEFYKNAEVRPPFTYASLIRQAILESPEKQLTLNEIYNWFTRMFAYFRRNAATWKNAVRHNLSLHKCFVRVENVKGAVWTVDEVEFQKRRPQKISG
Procedure, shortened: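 Binding is given as reads-per-million enrichment, pull-down over input, with replicates pooled. The bait was an N-terminus-lacking mouse FoxP3 or FoxP1 fragment with a His6-MBP tag, expressed in E. coli and used at 0.4 µM with 0.1 µM Klenow-filled degenerate double-stranded DNA library for 30 min at room temperature in Tris pH 7.5 buffer with NaCl and MgCl2. Amylose resin pull-down with three washes was followed by proteinase K release, PCR barcoding and Illumina sequencing.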

Row | Sequence | binding signal
1 | GATGATTGTTCTCCCAGCTGATGAATTTGGTGTATCGAGTAAACAAATTTTCCTAATCTTTCTGTTCAAGCGCCATCTAC | 1.17 RPM ratio (pull-down/input)
2 | GATGATTGTTCTCCCAGCTGATGAATTGTTTTGTTCGAGTAAACAAATTTTCCTAATCTTTCTGTTCAAGCGCCATCTAC | 1.97 RPM ratio (pull-down/input)
3 | GATGATTGTTCTCCCAGCTGATGAATTGCAAAAATCGAGTAAACAAATTTTCCTAATCTTTCTGTTCAAGCGCCATCTAC | 1.55 RPM ratio (pull-down/input)
4 | GATGATTGTTCTCCCAGCTGATGAATTGGATGCGTCGAGTAAACAAATTTTCCTAATCTTTCTGTTCAAGCGCCATCTAC | 1.29 RPM ratio (pull-down/input)
5 | GATGATTGTTCTCCCAGCTGATGAATTTGTTTGGTCGAGTAAACAAATTTTCCTAATCTTTCTGTTCAAGCGCCATCTAC | 2.1 RPM ratio (pull-down/input)
6 | GATGATTGTTCTCCCAGCTGATGAATTATACCTCTCGAGTAAACAAATTTTCCTAATCTTTCTGTTCAAGCGCCATCTAC | 0.896 RPM ratio (pull-down/input)
7 | GATGATTGTTCTCCCAGCTGATGAATTCGAGTTATCGAGTAAACAAATTTTCCTAATCTTTCTGTTCAAGCGCCATCTAC | 0.96 RPM ratio (pull-down/input)
8 | GATGATTGTTCTCCCAGCTGATGAATTACGGGGTTCGAGTAAACAAATTTTCCTAATCTTTCTGTTCAAGCGCCATCTAC | 0.931 RPM ratio (pull-down/input)
9 | GATGATTGTTCTCCCAGCTGATGAATTGATGCAATCGAGTAAACAAATTTTCCTAATCTTTCTGTTCAAGCGCCATCTAC | 1.96 RPM ratio (pull-down/input)
10 | GATGATTGTTCTCCCAGCTGATGAATTCTCGGCCTCGAGTAAACAAATTTTCCTAATCTTTCTGTTCAAGCGCCATCTAC | 0.731 RPM ratio (pull-down/input)
11 | GATGATTGTTCTCCCAGCTGATGAATTTTTTGGTTCGAGTAAACAAATTTTCCTAATCTTTCTGTTCAAGCGCCATCTAC | 1.01 RPM ratio (pull-down/input)
12 | GATGATTGTTCTCCCAGCTGATGAATTGATATTTTCGAGTAAACAAATTTTCCTAATCTTTCTGTTCAAGCGCCATCTAC | 2.4 RPM ratio (pull-down/input)
13 | GATGATTGTTCTCCCAGCTGATGAATTAGTTTTATCGAGTAAACAAATTTTCCTAATCTTTCTGTTCAAGCGCCATCTAC | 1.02 RPM ratio (pull-down/input)
14 | GATGATTGTTCTCCCAGCTGATGAATTTCCCCATTCGAGTAAACAAATTTTCCTAATCTTTCTGTTCAAGCGCCATCTAC | 0.898 RPM ratio (pull-down/input)
15 | GATGATTGTTCTCCCAGCTGATGAATTAAATTTGTCGAGTAAACAAATTTTCCTAATCTTTCTGTTCAAGCGCCATCTAC | 1.06 RPM ratio (pull-down/input)
16 | GATGATTGTTCTCCCAGCTGATGAATTTAAGGACTCGAGTAAACAAATTTTCCTAATCTTTCTGTTCAAGCGCCATCTAC | 0.845 RPM ratio (pull-down/input)

Row | Sequence | binding signal
17 | GATGATTGTTCTCCCAGCTGATGAATTTTAGCGCTCGAGTAAACAAATTTTCCTAATCTTTCTGTTCAAGCGCCATCTAC | 0.826 RPM ratio (pull-down/input)
18 | GATGATTGTTCTCCCAGCTGATGAATTGCGCCCCTCGAGTAAACAAATTTTCCTAATCTTTCTGTTCAAGCGCCATCTAC | 0.966 RPM ratio (pull-down/input)
19 | GATGATTGTTCTCCCAGCTGATGAATTGTTTGGATCGAGTAAACAAATTTTCCTAATCTTTCTGTTCAAGCGCCATCTAC | 1.65 RPM ratio (pull-down/input)
20 | GATGATTGTTCTCCCAGCTGATGAATTCTCCGGGTCGAGTAAACAAATTTTCCTAATCTTTCTGTTCAAGCGCCATCTAC | 0.759 RPM ratio (pull-down/input)
21 | GATGATTGTTCTCCCAGCTGATGAATTATCGATATCGAGTAAACAAATTTTCCTAATCTTTCTGTTCAAGCGCCATCTAC | 1.08 RPM ratio (pull-down/input)
22 | GATGATTGTTCTCCCAGCTGATGAATTGCCGTGCTCGAGTAAACAAATTTTCCTAATCTTTCTGTTCAAGCGCCATCTAC | 0.904 RPM ratio (pull-down/input)
23 | GATGATTGTTCTCCCAGCTGATGAATTATTTACCTCGAGTAAACAAATTTTCCTAATCTTTCTGTTCAAGCGCCATCTAC | 1.86 RPM ratio (pull-down/input)
24 | GATGATTGTTCTCCCAGCTGATGAATTGTTTTGCTCGAGTAAACAAATTTTCCTAATCTTTCTGTTCAAGCGCCATCTAC | 1.95 RPM ratio (pull-down/input)
25 | GATGATTGTTCTCCCAGCTGATGAATTTTGTCTGTCGAGTAAACAAATTTTCCTAATCTTTCTGTTCAAGCGCCATCTAC | 1.02 RPM ratio (pull-down/input)
26 | GATGATTGTTCTCCCAGCTGATGAATTGTATTTTTCGAGTAAACAAATTTTCCTAATCTTTCTGTTCAAGCGCCATCTAC | 1.8 RPM ratio (pull-down/input)
27 | GATGATTGTTCTCCCAGCTGATGAATTCTGTTTGTCGAGTAAACAAATTTTCCTAATCTTTCTGTTCAAGCGCCATCTAC | 2.36 RPM ratio (pull-down/input)
28 | GATGATTGTTCTCCCAGCTGATGAATTATACTGCTCGAGTAAACAAATTTTCCTAATCTTTCTGTTCAAGCGCCATCTAC | 0.951 RPM ratio (pull-down/input)
29 | GATGATTGTTCTCCCAGCTGATGAATTGTTGGTGTCGAGTAAACAAATTTTCCTAATCTTTCTGTTCAAGCGCCATCTAC | 1.8 RPM ratio (pull-down/input)
30 | GATGATTGTTCTCCCAGCTGATGAATTGCAACCATCGAGTAAACAAATTTTCCTAATCTTTCTGTTCAAGCGCCATCTAC | 1.45 RPM ratio (pull-down/input)
31 | GATGATTGTTCTCCCAGCTGATGAATTATTTGATTCGAGTAAACAAATTTTCCTAATCTTTCTGTTCAAGCGCCATCTAC | 1.05 RPM ratio (pull-down/input)

From publication PMC12820563, “FoxP3 forms a head-to-head dimer in vivo and stabilizes its multimerization on adjacent microsatellites”
